# Experimental data published in PubChem BioAssay (NCI).
# This is part of a sample that, as a whole, favours compounds with a hit. Of some 83,000 tested, about 20% had one in any assay.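 Results are percent growth after 48 hours of single-concentration exposure. 100 means growth as in untreated cells, lower positive values show inhibition; negative values down to -100 show cell death.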 Activity calls are given as the source filed them. Rule for the calls: active = growth percent below 10; inactive = the rest.
# System: MDA-MB-435 melanoma
# Assay: NCI-60 one-dose screen, 48 h (100 = growth as untreated, 0 = no growth, -100 = all killed)
# Details: 10 µM unless noted
row,Structure (SMILES),growth
1,CN1C(=O)C2(SCC(C(=O)NCC(=O)OC(C)(C)C)N2C(=O)C2CCCCC2)c2ccccc21 (stereo not drawn),104% (inactive)
2,COc1cc([C@@H]2c3cc4c(cc3C(OC3O[C@@H]5COC(C)O[C@H]5[C@H](O)[C@H]3O)C3COC(=O)[C@@H]32)OCO4)cc(OC)c1O (stereo partly drawn),50% (inactive)
3,O=[N+]([O-])c1cccc(C2c3ccccc3Oc3ccccc32)c1,98.1% (inactive)
4,O=c1cc(Cl)[nH]c(=O)[nH]1,111% (inactive)
5,C=CCOc1ccc(/C(Cl)=N/N=C(\Cl)c2cc(OC)c(OC)c(OC)c2)cc1,80.6% (inactive)
6,CN(C)c1ccc(/C=c2\s/c(=C\C(=O)C(C)(C)C)[nH]c2=O)cc1,89.3% (inactive)
7,Cc1ccn2cc(Cc3cc(=O)oc4c3ccc3ccccc34)c(=O)nc2c1,104% (inactive)
8,Clc1ccc(CN2COc3c(ccc4cccnc34)C2)cc1Cl,12.8% (inactive)
9,COc1ccccc1N1CCN(CC(O)COc2c(Br)c(Br)c(Br)c3c2OC(C)(C)C3)CC1 (stereo not drawn),37.2% (inactive)
10,CCN(CC)CCNC(=O)c1c(C)[nH]c(/C=C2\C(=O)Nc3cc(NC(=O)NC(=O)c4ccc(OC)cc4F)ccc32)c1C,110% (inactive)
11,O=C(CSc1nnc(-c2ccc(Cl)cc2)o1)Nc1ccc(C(=O)/C=C/c2ccccc2)cc1,91.4% (inactive)
12,Cn1c2ccccc2c2ssc(=S)c21,91.7% (inactive)
13,CN(CCNCc1ccccn1)CCNCc1ccccn1,-30.7% (active)
14,Cc1ccc2c(C3C(C#N)=C(N)Oc4cc5ccccc5cc43)cc(=O)oc2c1 (stereo not drawn),-48.2% (active)
15,CNCCCOc1c(Br)cc(CCNC(=O)/C(Cc2ccc(OC)c(Br)c2)=N/O)cc1Br,41% (inactive)
16,COC(OC)C1(c2ccccc2)NC(=O)NC1=O (stereo not drawn),111% (inactive)
17,CC(C)(C)OC(=O)NCc1cccc(N=C=S)c1,51% (inactive)
18,Cc1cc(-c2ccccc2)nc2ccccc12,109% (inactive)
19,O=C(Cn1c2ccccc2c2ccncc21)N/N=C\c1ccc2ccccc2c1,24.5% (inactive)
20,CC[C@H]1[C@@H]2C=C[C@@H]3[C@H]4C/C=C\C(=O)NCCC[C@@H]5NC(=O)/C(=C(O)/C=C/[C@@H]4C[C@@H]3[C@H]2C[C@H]1C)C5=O,-81% (active)

row,Structure (SMILES),growth
1,COc1ccc(/C=C/C(=O)c2ccc(Oc3ncnc4ccccc34)cc2)cc1OC,39.1% (inactive)
2,Cc1cc(N2CCOCC2)nc(N(CCNc2ccnc3cc(Cl)ccc23)Cc2ccco2)n1,26.6% (inactive)
3,CC(C)(c1ccc(OCC(O)CNCc2ccco2)cc1)c1ccc(OCC(O)CNCc2ccco2)cc1 (stereo not drawn),89.5% (inactive)
4,CCC1CN2C(=N1)c1ccccc1-c1cc(Cl)ccc12 (stereo not drawn),25.4% (inactive)
5,O=C(Nc1cccc(-n2ccc3c(NC(=O)c4ccccc4)nccc32)c1)c1cccc(C(F)(F)F)c1,1.38% (active)
6,CCOc1ccc(-n2c(-c3cc(OC)c(OC)c(OC)c3)nnc2-c2ccc(OC)cc2N)cc1,81.3% (inactive)
7,O=C(COc1ccc(Cl)cc1)N1CCN(Cc2ccc3c(c2)OCO3)CC1,101% (inactive)
8,C=C1C(=O)O[C@H]2[C@H]1CC/C(COC(=O)c1cccc3ccccc13)=C\CC[C@@]1(C)O[C@@H]21,-54.2% (active)
9,O=C(NNC(=O)c1ccc([N+](=O)[O-])cc1)c1ccc([N+](=O)[O-])cc1,101% (inactive)
10,COc1ccc(-n2c(-c3ccc(NC(=O)CCCl)cc3)nnc2-c2cc(OC)c(OC)c(OC)c2)cc1,54.9% (inactive)
11,N#Cc1c(N)nc2c(c1N)C(c1ccc(Cl)cc1)C1=C(CCCC1=O)N2c1sc2c(c1C#N)CCCC2 (stereo not drawn),112% (inactive)
12,CS(=O)(=O)Nc1cccc(-c2ccc3ncnc(Nc4cncc(Cl)c4)c3c2)c1,49.9% (inactive)
13,COc1cc(C(=O)NNC(=O)c2ccccc2O)cc(OC)c1OC,96.9% (inactive)
14,C=C1C(=O)O[C@H]2[C@H]1CC/C(COC(=O)c1cc(OC)c(OC)c(OC)c1)=C\CC[C@@]1(C)O[C@@H]21,-53% (active)
15,CC(C)(CCN=C(N)Nc1ccccn1)c1ccc(C(F)(F)F)cc1,18.7% (inactive)
16,O=C(Nc1ccc(-n2cc(-c3ccncc3)c(-c3ccc(O)c(Cl)c3)n2)cc1)c1cc(Cl)cc(Cl)c1,21.5% (inactive)
17,CCOc1ccccc1C(=O)N1CCN(c2cc(Cl)cc(Cl)c2)CC1,-12.8% (active)
18,COc1ccc(/C=N/C2=NNC(C)(c3ccccc3O)N2C(Cc2c[nH]c3ccccc23)C(=O)O)cc1 (stereo not drawn),3.69% (active)
19,O=C(NCCNc1nccc(-c2c(-c3cccc(O)c3)nc3sccn23)n1)c1ccccc1O,14.3% (inactive)

# System: SW-620 colon
# Assay: as above
# Details: 10 µM unless noted
row,Structure (SMILES),growth
1,CN1C(=O)C2(SCC(C(=O)NCC(=O)OC(C)(C)C)N2C(=O)C2CCCCC2)c2ccccc21 (stereo not drawn),98.7% (inactive)
2,COc1cc([C@@H]2c3cc4c(cc3C(OC3O[C@@H]5COC(C)O[C@H]5[C@H](O)[C@H]3O)C3COC(=O)[C@@H]32)OCO4)cc(OC)c1O (stereo partly drawn),35.6% (inactive)
3,O=[N+]([O-])c1cccc(C2c3ccccc3Oc3ccccc32)c1,86.9% (inactive)
4,O=c1cc(Cl)[nH]c(=O)[nH]1,106% (inactive)
5,C=CCOc1ccc(/C(Cl)=N/N=C(\Cl)c2cc(OC)c(OC)c(OC)c2)cc1,68.3% (inactive)
6,CN(C)c1ccc(/C=c2\s/c(=C\C(=O)C(C)(C)C)[nH]c2=O)cc1,101% (inactive)
7,Cc1ccn2cc(Cc3cc(=O)oc4c3ccc3ccccc34)c(=O)nc2c1,103% (inactive)
8,Clc1ccc(CN2COc3c(ccc4cccnc34)C2)cc1Cl,18% (inactive)
9,COc1ccccc1N1CCN(CC(O)COc2c(Br)c(Br)c(Br)c3c2OC(C)(C)C3)CC1 (stereo not drawn),33.3% (inactive)
10,CCN(CC)CCNC(=O)c1c(C)[nH]c(/C=C2\C(=O)Nc3cc(NC(=O)NC(=O)c4ccc(OC)cc4F)ccc32)c1C,94.9% (inactive)
11,O=C(CSc1nnc(-c2ccc(Cl)cc2)o1)Nc1ccc(C(=O)/C=C/c2ccccc2)cc1,101% (inactive)
12,Cn1c2ccccc2c2ssc(=S)c21,105% (inactive)
13,CN(CCNCc1ccccn1)CCNCc1ccccn1,4.13% (active)
14,Cc1ccc2c(C3C(C#N)=C(N)Oc4cc5ccccc5cc43)cc(=O)oc2c1 (stereo not drawn),27.1% (inactive)
15,CNCCCOc1c(Br)cc(CCNC(=O)/C(Cc2ccc(OC)c(Br)c2)=N/O)cc1Br,41% (inactive)
16,COC(OC)C1(c2ccccc2)NC(=O)NC1=O (stereo not drawn),109% (inactive)
17,CC(C)(C)OC(=O)NCc1cccc(N=C=S)c1,60.2% (inactive)
18,Cc1cc(-c2ccccc2)nc2ccccc12,102% (inactive)
19,O=C(Cn1c2ccccc2c2ccncc21)N/N=C\c1ccc2ccccc2c1,26.4% (inactive)
20,CC[C@H]1[C@@H]2C=C[C@@H]3[C@H]4C/C=C\C(=O)NCCC[C@@H]5NC(=O)/C(=C(O)/C=C/[C@@H]4C[C@@H]3[C@H]2C[C@H]1C)C5=O,69.2% (inactive)

row,Structure (SMILES),growth
1,COc1ccc(/C=C/C(=O)c2ccc(Oc3ncnc4ccccc34)cc2)cc1OC,32.2% (inactive)
2,Cc1cc(N2CCOCC2)nc(N(CCNc2ccnc3cc(Cl)ccc23)Cc2ccco2)n1,50.5% (inactive)
3,CC(C)(c1ccc(OCC(O)CNCc2ccco2)cc1)c1ccc(OCC(O)CNCc2ccco2)cc1 (stereo not drawn),90.3% (inactive)
4,CCC1CN2C(=N1)c1ccccc1-c1cc(Cl)ccc12 (stereo not drawn),18.6% (inactive)
5,O=C(Nc1cccc(-n2ccc3c(NC(=O)c4ccccc4)nccc32)c1)c1cccc(C(F)(F)F)c1,20.2% (inactive)
6,CCOc1ccc(-n2c(-c3cc(OC)c(OC)c(OC)c3)nnc2-c2ccc(OC)cc2N)cc1,67.2% (inactive)
7,O=C(COc1ccc(Cl)cc1)N1CCN(Cc2ccc3c(c2)OCO3)CC1,97% (inactive)
8,C=C1C(=O)O[C@H]2[C@H]1CC/C(COC(=O)c1cccc3ccccc13)=C\CC[C@@]1(C)O[C@@H]21,-52.8% (active)
9,O=C(NNC(=O)c1ccc([N+](=O)[O-])cc1)c1ccc([N+](=O)[O-])cc1,106% (inactive)
10,COc1ccc(-n2c(-c3ccc(NC(=O)CCCl)cc3)nnc2-c2cc(OC)c(OC)c(OC)c2)cc1,54.5% (inactive)
11,N#Cc1c(N)nc2c(c1N)C(c1ccc(Cl)cc1)C1=C(CCCC1=O)N2c1sc2c(c1C#N)CCCC2 (stereo not drawn),107% (inactive)
12,CS(=O)(=O)Nc1cccc(-c2ccc3ncnc(Nc4cncc(Cl)c4)c3c2)c1,33.2% (inactive)
13,COc1cc(C(=O)NNC(=O)c2ccccc2O)cc(OC)c1OC,103% (inactive)
14,C=C1C(=O)O[C@H]2[C@H]1CC/C(COC(=O)c1cc(OC)c(OC)c(OC)c1)=C\CC[C@@]1(C)O[C@@H]21,-49.5% (active)
15,CC(C)(CCN=C(N)Nc1ccccn1)c1ccc(C(F)(F)F)cc1,-11.2% (active)
16,O=C(Nc1ccc(-n2cc(-c3ccncc3)c(-c3ccc(O)c(Cl)c3)n2)cc1)c1cc(Cl)cc(Cl)c1,33.6% (inactive)
17,CCOc1ccccc1C(=O)N1CCN(c2cc(Cl)cc(Cl)c2)CC1,22.9% (inactive)
18,COc1ccc(/C=N/C2=NNC(C)(c3ccccc3O)N2C(Cc2c[nH]c3ccccc23)C(=O)O)cc1 (stereo not drawn),17.2% (inactive)
19,O=C(NCCNc1nccc(-c2c(-c3cccc(O)c3)nc3sccn23)n1)c1ccccc1O,77.9% (inactive)
